Data taken from PubChem BioAssay (NCI).
About 79,000 compounds went through this panel and 15% of them were active in at least one assay; those are over-represented in the sample as a whole. A number with no mark means an inactive call. Activity calls are given as the source filed them. Rule as the data show it: active = growth inhibition above about 70%; inactive = the rest.

Key:
[1] = NCI Yeast Anticancer Drug Screen. Data for the rad50 strain (AID 155);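 also: 0% = growth of vehicle-only cultures of the same strain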; details: S. cerevisiae rad50 strain growth inhibition, hits give high values
Summary of the method: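 Genetically altered yeast (DNA repair pathway); compound treatment; growth inhibition vs vehicle ctrl.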

[2] = NCI Yeast Anticancer Drug Screen. Data for the mec2-1 strain (AID 157); details: S. cerevisiae mec2-1 strain, hits give high values
Summary of the method: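 Cells of the genetically defined mec2-1 yeast strain are incubated with test compound. Inhibition of growth is calculated against vehicle-treated controls.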

[3] = NCI Yeast Anticancer Drug Screen. Data for the sgs1 mgt1 strain (AID 161);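 also: 0% = growth of cultures given vehicle only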; details: S. cerevisiae sgs1 mgt1 strain, hits give high values
Summary of the method: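 Mutant yeast exposed to compound; growth scored against vehicle-only wells.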

[4] = NCI Yeast Anticancer Drug Screen. Data for the cln2 rad14 strain (AID 165);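 also: 0% = growth equal to vehicle treated cultures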; details: S. cerevisiae cln2 rad14 strain, hits give high values
Summary of the method: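 The screen exposed genetically defined yeast (cln2 rad14) to test compounds and scored growth inhibition relative to vehicle-treated controls.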

[5] = NCI Yeast Anticancer Drug Screen. Data for the bub3 strain (AID 167); details: S. cerevisiae bub3 mutant strain, hits give high values
Summary of the method: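 Yeast carrying a defined mutation is treated with each compound, and growth is compared with that of vehicle-exposed cells to give inhibition.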

[6] = NCI Yeast Anticancer Drug Screen. Data for the mlh1 rad18 strain (AID 175); details: S. cerevisiae mlh1 rad18 strain growth inhibition, hits give high values
Summary of the method: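 Compound-treated yeast growth, normalised to vehicle controls. Strain bears defined DNA repair mutations.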

[7] = at 5.0 µM (retest, dose inferred, filed as 0.5)
[8] = at 50.0 µM (retest, dose inferred, filed as 5.0)

Compound | growth inhibition [1, 7] | growth inhibition [1, 8] | growth inhibition ([1]; at 50.0 µM) | growth inhibition [2, 7] | growth inhibition [2, 8] | growth inhibition ([2]; at 50.0 µM) | growth inhibition [3, 7] | growth inhibition [3, 8] | growth inhibition ([3]; at 50.0 µM) | growth inhibition [4, 7] | growth inhibition [4, 8] | growth inhibition ([4]; at 50.0 µM) | growth inhibition [5, 7] | growth inhibition [5, 8] | growth inhibition ([5]; at 50.0 µM) | growth inhibition [6, 7] | growth inhibition [6, 8] | growth inhibition ([6]; at 50.0 µM)
COc1nc(NC2OC(CO)C(O)C(O)C2O)c(Cl)c(=O)[nH]1 (stereo not given) | 1% | 1% | 47.5% | 4% | 12% | -0.6% | 12% | 4% | 24.1% | 7% | 11% | 20.6% | 4% | 14% | 15.3% | 4% | 5% | 1.65%
CC1=C(C)CC(C#N)(C#N)C(C#N)(C#N)C1 | -12% | 80% (active) | 83.9% (active) | 10% | 92% (active) | 79.6% (active) | -13% | 80% (active) | 82.2% (active) | -18% | 86% (active) | 38.1% | 30% | 97% (active) | 58.7% | 6% | 97% (active) | 75.3% (active)
CCCCCCCCCCn1cc[nH]c1=S | 47% | 99% (active) | 99% (active) | 47% | 99% (active) | 99.2% (active) | 72% (active) | 99% (active) | 99.3% (active) | 18% | 99% (active) | 98.8% (active) | 72% (active) | 99% (active) | 99.2% (active) | 59% | 98% (active) | 99.3% (active)
CCCCCCCCCCCCCCNC(=O)C[N+](C)(C)Cc1ccccc1 | 99% (active) | 99% (active) | 99.5% (active) | 99% (active) | 100% (active) | 99.7% (active) | 99% (active) | 99% (active) | 99.3% (active) | 99% (active) | 99% (active) | 99.5% (active) | 99% (active) | 99% (active) | 99.4% (active) | 99% (active) | 99% (active) | 99.6% (active)
c1ccc(Cn2nnnc2-c2ccccc2)cc1 | -151% | -125% | 23.8% | -53% | -43% | 43.5% | -66% | -61% | 1.75% | -55% | -33% | 80.5% (active) | -70% | -57% | 5.45% | -147% | -89% | 14.3%
